Screening data (PubChem)
Most compounds without a hit are left out; they make up all but 7.4% or so of the library.
NPC1 promoter act: activators of NPC1 promoter | Huh7 NPC1 promoter luciferase reporter, 24 h | Potency, µM (top dose mostly 9.22 µM), without a hit: at the top dose activation, usual class: activators | 320,000 compounds, 2.4% hits; also: % of control where 0% means no effect; nearly all actives have a fitted effect of over 60% in size
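Compounds in DMSO were transferred onto Huh7 NPC1-luciferase reporter cells pre-incubated 2 h; after 24 h at 37 °C, Amplite reagent was dispensed and luminescence recorded 10 min later.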
SMN2 splice up: SMN2 splice variant enhancement. HEK293 SMN2-luciferase splicing reporter, luminescence, 30-36 h. Potency, µM (series often up to 46.1 µM), without a hit: top-dose activity change, positive = activation, most hits filed as activators. 210,000 compounds, 2.8% hits. AID 1458; also: % of control where 0% means no effect; nearly all actives have a fitted effect of over 55% in size
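qHTS luciferase splicing reporter: luminescence rises when SMN2 exon 7 is included in transfected HEK293 cells. Compound exposure lasted 30-36 h at 37C, with 4.5 mM final sodium butyrate as control, followed by a ONE-Glo read.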
ELG1 genotoxic: induces genotoxicity in HEK293T cells with luciferase-tagged ELG1. Potency, µM (series often up to 46 µM), inactives show at the highest dose activity change, positive = activation, most hits filed as activators. AID 504466. 330,000 compounds, 1.3% hits. HEK293T ELG1-luciferase reporter, luminescence, 16 h; also: % of control where 0% means no effect; nearly all actives have a fitted effect of over 60% in size
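Genotoxic stress is detected as increased luminescence from luciferase-tagged ELG1 in HEK293T cells, measured with ONE-Glo after a 16 hr treatment at 37 °C.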
FLuc modulator: inhibits or activates purified firefly luciferase, miR-21 counter-screen; purified FLuc, Km substrates, luminescence inhibition; Potency, µM (highest dose often 57.5 µM), for the others: top-dose activity change, negative = inhibition, actives largely listed as inhibitors; 360,000 compounds, 6.9% hits; AID 588342;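 also: plate controls were vehicle for no effect and reference inhibitor for full effect; nearly all actives have a fitted effect of over 55% in size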
Target sequence (P08659 whole entry, looked up): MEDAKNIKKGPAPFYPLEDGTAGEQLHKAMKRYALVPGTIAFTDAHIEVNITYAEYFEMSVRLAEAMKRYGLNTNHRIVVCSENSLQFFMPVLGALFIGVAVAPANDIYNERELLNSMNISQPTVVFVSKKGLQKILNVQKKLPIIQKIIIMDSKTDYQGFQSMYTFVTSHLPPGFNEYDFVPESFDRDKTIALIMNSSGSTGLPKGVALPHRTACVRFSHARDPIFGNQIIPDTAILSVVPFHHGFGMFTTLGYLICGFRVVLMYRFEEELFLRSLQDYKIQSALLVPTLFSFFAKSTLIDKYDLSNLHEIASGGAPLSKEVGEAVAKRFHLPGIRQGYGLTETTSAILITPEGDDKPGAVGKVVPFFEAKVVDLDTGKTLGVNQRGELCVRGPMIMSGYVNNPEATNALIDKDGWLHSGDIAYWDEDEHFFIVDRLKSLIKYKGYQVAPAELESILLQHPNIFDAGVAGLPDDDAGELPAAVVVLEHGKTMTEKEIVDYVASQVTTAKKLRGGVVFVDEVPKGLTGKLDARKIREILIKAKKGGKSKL
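Biochemical qHTS of compounds, final roughly 60 µM downward over six points, against 10 nM purified firefly luciferase using Km concentrations of substrates (10 uM D-luciferin, 10 uM ATP) in Tris acetate pH 7.5 buffer; luminescence output.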
Rab9 prom act: activators of Rab9 promoter; Huh7 Rab9 promoter-luciferase reporter, luminescence, 24 h; Potency, µM (doses to about 9.22 µM), without a hit: at the top dose activation, negative = inhibition, usual class: activators; 320,000 compounds, 2.8% hits; AID 485297; also: % of control where 0% means no effect; nearly all actives have a fitted effect of over 60% in size
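Luciferase signal after 10 min detection reagent at ambient indicates Rab9 promoter upregulation; stably transfected Huh7 cells were treated 24 h with compound in DMSO at 37 °C, 5% CO2.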
* = called active by the depositor; ? = inconclusive; . = no result shown; [ ] = another dose, or the depositor's remark. Calls follow the shape of the dose curve; as a rule, active = well fitted curve in the direction sought with a large enough effect; inconclusive = small, poorly fitted or top-dose-only effect, or another doubt; inactive = no such curve, though single readings can be large; an effect the other way counts as inactive or inconclusive. Potency is read from the fitted curve at half-maximal effect.

SMILES | NPC1 promoter act | SMN2 splice up | ELG1 genotoxic | FLuc modulator | Rab9 prom act
O=C(Oc1ccc(Cl)cc1)N1CCCCC1 | 15% | 17% | 16µM* | 24µM* | 23%
Cc1cc(C)c(S(=O)(=O)N2CCOC2CNC(=O)C(=O)NCCN2CCOCC2)c(C)c1 (stereo not given) | -6% | . | 0% | 6% | 5%
O=C(/C=C/c1cccc(F)c1)OCC(=O)N1CCCc2ccccc21 | 1% | . | 3% | -1% | -7%
O=c1c2ccccc2cnn1-c1ccc(Cl)cc1 | 1.4µM* | 10µM* | ? | 5.4µM* | 1µM*
O=c1[nH]c(COc2ccccc2)nc2ccccc12 | 30% | . | ? | ? | ?
CC(=O)Nc1ccc(NC(=O)COc2cc(O)c3c(c2)OC(C)(C)CC3=O)cc1 | 11% | . | 10% | 21µM* | 2%
O=S(=O)(Nc1cccc(-c2ccc(N3CCCCCC3)nn2)c1)c1ccccc1 | . | . | . | 7.6µM* | .
Cc1ccc(C2CN=NC23CCc2ccccc2C3=O)cc1 (stereo not given) | 8% | -1% | ? | 12µM* | 1%
O=c1[nH]c2ccc(NCc3ccc(F)cc3)cc2[nH]1 | 14% | . | -6% | 17µM* | 15%
CSc1nc(N)n2nc(-c3ccccc3)cc2n1 | 2µM* | . | 10µM* | 3.4µM* | 2.2µM*
COc1ccc(NC(=O)COC(=O)c2ccc3ccccc3n2)cc1 | 2% | . | 1% | -1% | -6%
O=C(Nc1ccncc1)c1ccc(Cl)cc1 | -3% | . | -7% | ? | 2%
CC12CCC(=O)N1C(C(=O)NCCN1C(=O)S/C(=C\c3ccc(OC(F)F)cc3)C1=O)CS2 (stereo not given) | 2% | . | -12% | 0% | -2%
O=C1NC(=Nc2cccnc2)S/C1=C/c1ccc(F)cc1 | -4% | . | 3% | 11µM* | -6%
CCN(CC)Cc1ccccc1CNC(=O)c1cccc(S(=O)(=O)Nc2ccc3c(c2)OCO3)c1 | -2% | . | 1% | -9% | 17%
Cc1onc(-c2ccccc2Cl)c1C(=O)Nc1nc2c(s1)CCCC2 | 27% | 13% | 4% | 13µM* | ?
Cc1cccc(C(=O)NCCc2csc(C)n2)c1 | -1% | 1.6µM* | 41% | 3% | 5%
C/C(=N/NC(=O)c1ccc(Cl)cc1Cl)c1cccnc1 | 2% | . | 1% | ? | 16%
Cc1ccc(-n2ncc3c(N4CCCCCC4)ncnc32)cc1 | . | . | . | 0.12µM* | .
Oc1c(C(O)(c2ccccc2)c2ccc3ccccc3c2O)ccc2ccccc12 | . | -3%[9.22 µM] | . | . | .
O=C(Nc1cccc(-c2csc(Nc3cccc(C(F)(F)F)c3)n2)c1)c1cc([N+](=O)[O-])cc(C(F)(F)F)c1 | -18% | . | -5% | 3% | -15%
O=C(O)C(Cl)(c1ccccc1)c1ccccc1 | . | -3%[9.22 µM] | . | . | .
Cc1nc(Cl)sc1C(=O)Nc1ccccc1Cl | 0% | . | 3% | -16% | -1%
Cc1ccc(N2NC(=O)/C(=C/c3ccc(-c4ccc(Cl)c(C(=O)O)c4)o3)C2=O)cc1C | -6% | . | 0% | 17µM* | 0%
Cc1ccc(-n2cc(CNCCc3cscn3)c(-c3ccc(F)cc3)n2)cc1 | -2% | . | 0% | 11µM* | 8%
SMILES | NPC1 promoter act | SMN2 splice up | ELG1 genotoxic | FLuc modulator | Rab9 prom act
COC(=O)[C@@H]1C[C@H]1[C@@H](NC(=O)Oc1ccc(F)cc1)c1ccccc1 | . | -12% | . | . | .
COc1ccc(-c2nc(S(=O)(=O)c3ccc(C)cc3)c(NCc3ccccc3)o2)cc1 | . | 1% | . | 2% | .
COc1ccc(C(=O)COC(=O)c2ccco2)cc1 | ? | 12% | ? | 1.1µM* | 3%
CCn1c(O)c(/C=C2\C=Nc3ccccc32)sc1=Nc1ccc(C)cc1 | -11% | -9% | 6% | -2% | -2%
CC(C)(C)C1CCc2c(sc(NC(=O)c3cccs3)c2C(=O)N2CCCCC2)C1 (stereo not given) | 0% | -2% | -8% | 4% | 12%
CCn1ncc(C(=O)Nc2cccc(Cl)c2)c1C | 3% | 13µM* | ? | 9.5µM* | ?
Cc1ccnc(N(C(=O)c2cccs2)C(=O)c2cccs2)c1 | 2.5µM* | 13µM* | 2.1µM* | 19µM* | 3.5µM*
CC(/C=C1\SC(=S)N(CCCC(=O)Nc2ccc(C(=O)O)c(O)c2)C1=O)=C\c1ccccc1 | 18% | 35µM* | ? | 11µM* | ?
CCn1c(SC(C)C(=O)Nc2ccc3c(c2)OCCO3)nnc1C1CC1 (stereo not given) | 0% | . | 0% | 24µM* | 2%
N#C/C(=C\c1ccc(-c2ccccc2Cl)o1)C(=O)Nc1nc2ccccc2s1 | 8% | -15% | 5% | ? | 0%
CN1c2cc3c(cc2N=C(c2ccc(C(=O)O)cc2)c2ccccc21)C(C)(C)CCC3(C)C | . | -70% | . | . | .
Cc1ccc(C)c(NC(=O)CSc2nnc(NC(=O)Nc3ccccc3)s2)c1 | . | . | . | -20% | .
Cc1nc(N2CCC(C)CC2)c2c(C)c(C(=O)Nc3ccc4c(c3)OCCO4)sc2n1 | -8% | . | -7% | -10% | 0%
N#C/C(=C\c1ccc(-c2ccccc2C(=O)O)o1)c1nc2ccccc2[nH]1 | 6% | -6% | 12% | 12µM* | 0%
COc1ccc2cc(-c3cn4c(n3)sc3cc(F)ccc34)c(=O)oc2c1 | . | . | . | 9.5µM* | .
O=C(Nc1ccc(F)cc1)Nc1ccc2c(c1)OCO2 | 8% | . | 1% | 3% | -5%
CC(C)C(=O)Nc1ccc(NC(=O)c2cc3ccccc3o2)cc1 | 22% | ? | ? | ? | 3%[1.84 µM]
CCC(CO)N=C1CC(C)(C)CC(=O)/C1=C(/O)CCCN1C(=O)c2ccccc2C1=O (stereo not given) | -1% | -13% | 0% | -1% | -3%
Nc1c(-c2cccc(Cl)c2)cnn1-c1cccc(C(F)(F)F)c1 | 2% | -27% | -3% | ? | 9%
O=C(Nc1ccc(N2CCOCC2)c(Cl)c1)c1ccccc1Cl | 26% | . | ? | 27µM* | ?
COc1ccc(OC)c(NC(=O)c2cc3c(=O)n4cccc(C)c4nc3n2C)c1 | . | . | . | -1% | .
O=C1c2cccnc2C(=O)N1c1cccc(-c2nc3ccccc3o2)c1 | 1% | 1% | 3% | 3.8µM* | -7%
O=C(COC(=O)C1CCC1)NCCc1ccc(Cl)cc1Cl | 0% | . | 2% | 0% | -2%
COc1ccc(C2NN=C(c3ccc(C)cc3)S2)cc1 (stereo not given) | 92% | . | ? | 1.2µM* | 0.63µM*
Cc1nn(Cc2ccccc2Cl)c(Cl)c1C(=O)NCCc1ccccc1 | 4µM* | 11µM* | ? | 3.8µM* | 1.6µM*
Cc1ccc(Sc2cc(C)nc(-c3ccccn3)n2)cc1 | 21% | . | 6% | 17µM* | 5%
O=c1c2cccc3c(N4CCOCC4)ccc(c32)c2nc3ccccc3n12 | -1% | -21% | ? | 5.4µM* | 1%
